Calls of active or inactive are those of the source. Unless noted, how the calls were made is not given here.
Legend:
[1] = anti-His antibody binders, primary screen, artefact control for SMM control protein annotation, biochemical, small-molecule microarray, 635 nm fluorescence (AID 1128); settings: anti-His Alexa647 antibody binding, higher = more signal;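 further: score merges feature fluorescence with signal-to-noise for each printed compound spot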
[2] = system: Human papillomavirus type 1a E7 protein (residues 1-88); experiment: HPV1a E7 small-molecule binders, primary screen, biochemical, small-molecule microarray, residues 1-88, 635 nm (AID 1129); settings: small-molecule microarray binding, fluorescence 635 nm; higher = more signal
[3] = biological target: Focal adhesion kinase 1 (Homo sapiens) (UniProt Q05397); experiment: small-molecule microarray binders of FAK, primary screen, biochemical, 635/667 nm fluorescence, BSA, DTT (AID 1130); settings: PTK2 binding, 635 nm fluorescence, higher = more signal;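 further: composite of spot emission at 667 nm and signal to noise over triplicate slides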
Chain of Focal adhesion kinase 1 (Homo sapiens) (Q05397 whole entry, looked up): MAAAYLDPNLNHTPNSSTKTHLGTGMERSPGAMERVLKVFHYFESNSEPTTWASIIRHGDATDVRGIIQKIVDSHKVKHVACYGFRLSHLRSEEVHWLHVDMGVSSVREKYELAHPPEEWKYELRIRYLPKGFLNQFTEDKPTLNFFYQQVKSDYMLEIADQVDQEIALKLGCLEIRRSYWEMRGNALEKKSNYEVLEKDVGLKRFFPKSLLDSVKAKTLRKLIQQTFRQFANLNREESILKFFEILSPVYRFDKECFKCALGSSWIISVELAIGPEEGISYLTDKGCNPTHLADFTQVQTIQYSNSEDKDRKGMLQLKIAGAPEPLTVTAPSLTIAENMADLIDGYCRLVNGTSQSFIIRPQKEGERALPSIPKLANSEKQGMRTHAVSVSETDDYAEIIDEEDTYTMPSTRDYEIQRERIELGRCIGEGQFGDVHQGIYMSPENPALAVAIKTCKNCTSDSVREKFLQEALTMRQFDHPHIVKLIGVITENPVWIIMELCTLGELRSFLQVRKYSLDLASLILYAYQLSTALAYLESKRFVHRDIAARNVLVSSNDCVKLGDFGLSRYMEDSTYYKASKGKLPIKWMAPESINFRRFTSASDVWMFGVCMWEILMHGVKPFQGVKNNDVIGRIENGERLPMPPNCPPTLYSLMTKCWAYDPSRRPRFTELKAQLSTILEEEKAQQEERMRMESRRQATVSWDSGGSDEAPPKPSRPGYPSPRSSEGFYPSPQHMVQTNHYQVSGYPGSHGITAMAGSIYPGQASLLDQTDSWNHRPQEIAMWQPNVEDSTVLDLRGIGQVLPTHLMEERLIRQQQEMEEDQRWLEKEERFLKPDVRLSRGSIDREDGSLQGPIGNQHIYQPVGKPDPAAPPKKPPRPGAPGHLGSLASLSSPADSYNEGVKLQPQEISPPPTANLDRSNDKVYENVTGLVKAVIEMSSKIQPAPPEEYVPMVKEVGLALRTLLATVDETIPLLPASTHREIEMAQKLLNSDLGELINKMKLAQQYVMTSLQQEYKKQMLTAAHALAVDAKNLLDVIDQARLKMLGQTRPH

[4] = system: Fibrinogen (Alexa647-labelled); experiment: fibrinogen binders on compound microarrays, profiling panel, artefact control for SMM control-protein annotation, biochemical, small-molecule microarray, 635/667 nm fluorescence (AID 1131); settings: fibrinogen-A647 binding fluorescence, higher = more signal;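 further: z-score merges 667 nm fluorescence with per-spot signal-to-noise over triplicate slides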
[5] = biological target: Follistatin (Homo sapiens) (UniProt P19883); experiment: follistatin binders on small-molecule microarrays, primary screen, biochemical, small-molecule microarray, 635/667 nm fluorescence (AID 1132); settings: FST binding, 635 nm fluorescence, higher = more signal
Chain of Follistatin (Homo sapiens) (P19883 whole entry, looked up): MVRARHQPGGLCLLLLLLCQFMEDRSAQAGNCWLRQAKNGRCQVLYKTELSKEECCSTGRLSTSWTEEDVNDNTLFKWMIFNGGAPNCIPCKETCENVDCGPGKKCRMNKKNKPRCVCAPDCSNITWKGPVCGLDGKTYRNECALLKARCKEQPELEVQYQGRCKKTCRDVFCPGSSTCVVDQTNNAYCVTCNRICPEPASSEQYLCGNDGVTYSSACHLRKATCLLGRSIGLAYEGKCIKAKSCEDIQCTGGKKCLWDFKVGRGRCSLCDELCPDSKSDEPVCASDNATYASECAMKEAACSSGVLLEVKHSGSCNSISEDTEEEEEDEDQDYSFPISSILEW

[6] = biological target: Fibroblast growth factor 2 (Homo sapiens) (UniProt P09038); experiment: FGF2 binders on small-molecule microarrays, primary screen, biochemical, small-molecule microarray, 635/667 nm fluorescence (AID 1133); settings: small-molecule microarray binding, FGF2, fluorescence 635/667; higher = more signal
Chain of Fibroblast growth factor 2 (Homo sapiens) (P09038 whole entry, looked up): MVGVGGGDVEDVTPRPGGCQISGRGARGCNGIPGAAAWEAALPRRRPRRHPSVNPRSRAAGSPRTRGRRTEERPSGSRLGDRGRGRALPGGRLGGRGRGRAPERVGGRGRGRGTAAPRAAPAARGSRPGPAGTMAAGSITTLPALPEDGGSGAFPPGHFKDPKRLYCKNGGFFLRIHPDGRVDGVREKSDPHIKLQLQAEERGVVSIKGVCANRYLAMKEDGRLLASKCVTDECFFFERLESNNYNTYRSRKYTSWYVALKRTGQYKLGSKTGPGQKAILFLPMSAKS

[7] = mitochondrial membrane potential change in A549 cells, profiling panel, cell-based, JC-1 fluorescence, basal, 24 h, 100 nL (AID 1138); settings: higher = more signal;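 further: A549 lung adenocarcinoma cells under basal conditions with no added stimulus; test concentration not given here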
[8] = system: Lefty1; experiment: Lefty1 binders on small-molecule microarrays, primary screen, biochemical, small-molecule microarray, 635/667 nm fluorescence (AID 1139); settings: small-molecule microarray binding, fluorescence 635/667; higher = more signal
[9] = system: wheat germ agglutinin (Triticum aestivum), Alexa647-labelled; experiment: wheat germ agglutinin binders on compound microarrays, profiling panel, artefact control for SMM control-protein annotation, biochemical, small-molecule microarray, 635/667 nm fluorescence (AID 1140); settings: WGA-A647 binding, 635 nm fluorescence, higher = more signal;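 further: score merges 667 nm feature emission with signal to noise over triplicate slides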
[10] = biological target: Luciferin 4-monooxygenase (Photinus pyralis) (UniProt P08659); experiment: firefly luciferase enzyme inhibitors, primary screen, biochemical, luminescence, purified enzyme, 2006 set (AID 1141); settings: SteadyGlo luminescence, 30 min, higher = more signal, called active from +8 up or from −8 down;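 further: cell-free assay with purified firefly luciferase at 100 ng per well in PBS; test concentration not given here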
Chain of Luciferin 4-monooxygenase (Photinus pyralis) (P08659 whole entry, looked up): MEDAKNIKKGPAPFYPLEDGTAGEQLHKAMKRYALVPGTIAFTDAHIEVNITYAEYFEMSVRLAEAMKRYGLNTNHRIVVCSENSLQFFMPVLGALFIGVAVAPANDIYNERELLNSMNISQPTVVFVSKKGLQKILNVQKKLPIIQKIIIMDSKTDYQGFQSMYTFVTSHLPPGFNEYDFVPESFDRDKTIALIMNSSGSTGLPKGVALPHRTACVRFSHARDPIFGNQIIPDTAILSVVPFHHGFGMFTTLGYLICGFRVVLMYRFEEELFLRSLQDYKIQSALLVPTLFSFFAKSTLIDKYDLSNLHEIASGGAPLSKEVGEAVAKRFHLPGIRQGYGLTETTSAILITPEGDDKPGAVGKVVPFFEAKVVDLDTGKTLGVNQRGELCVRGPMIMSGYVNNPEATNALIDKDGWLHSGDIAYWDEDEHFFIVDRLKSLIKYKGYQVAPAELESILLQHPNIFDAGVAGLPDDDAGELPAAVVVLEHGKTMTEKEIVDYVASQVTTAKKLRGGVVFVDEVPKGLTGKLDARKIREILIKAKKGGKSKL

[11] = system: Wnt5a (protein binding on small-molecule microarray); experiment: Wnt5a binders on small-molecule microarray, primary screen, biophysical, 635/667 nm fluorescence (AID 1142); settings: 635 nm fluorescence, higher = more signal;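 further: fluorescence read at 667 nm with signal to noise per printed feature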
[12] = cell viability in Huh7 cells, primary screen, cytotoxicity control for HCV replication inhibitor project, CellTiter-Glo luminescence, basal, 48 h (AID 1143); settings: Huh7 HCV replicon, higher = more signal, called active from +8 up or from −8 down;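 further: Huh7 hepatoma cells carrying a hepatitis C replication reporter with no stimulus; test concentration not given here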
[13] = P. aeruginosa biofilm formation inhibitors, primary screen, PAO1 strain, BacTiter-Glo luminescence, LB-PBS (AID 1144); settings: 12 h, higher = more signal
[14] = CREB reporter modulators without forskolin, primary screen, cell-based, PC12, CRE-LacZ reporter, unstimulated (AID 1145); settings: no forskolin, luminescence, 4.5 h, higher = more signal, called active from +8 up or from −8 down
[15] = CREB reporter modulators under forskolin, primary screen, cell-based, PC12, CRE-LacZ reporter, forskolin-stimulated (AID 1146); settings: luminescence, 4.5 h, higher = more signal, called active from +8 up or from −8 down;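 further: PC12 cells with 6xCRE LacZ reporter stimulated by forskolin 10 µM; beta-galactosidase reporter signal reflecting CREB driven transcription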
[16] = biological target: Streptavidin (Streptomyces avidinii) (UniProt P22629); experiment: streptavidin binders on small-molecule microarray, primary screen, artefact control for SMM compound annotation, biophysical, 635/667 nm fluorescence (AID 1147); settings: streptavidin binding, higher = more signal;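 further: signal reflects streptavidin binding to arrayed compounds as a control protein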
Chain of Streptavidin (Streptomyces avidinii) (P22629 whole entry, looked up): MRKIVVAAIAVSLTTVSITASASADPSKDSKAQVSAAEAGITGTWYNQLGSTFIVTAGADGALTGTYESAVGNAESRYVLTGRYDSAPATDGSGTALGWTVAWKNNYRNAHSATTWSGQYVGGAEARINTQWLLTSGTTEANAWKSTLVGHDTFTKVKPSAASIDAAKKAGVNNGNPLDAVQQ

[17] = small-molecule binders of probe aInhba, primary screen, biochemical, small-molecule microarray, 635/667 nm fluorescence (AID 1148); settings: higher = more signal;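 further: score merges 667nm spot fluorescence with signal-to-noise for antibody binding to printed compounds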
[18] = biological target: Torsin-1A (Homo sapiens) (UniProt O14656); experiment: torsin A binders from cell lysate, primary screen, small-molecule microarray, wild-type, 635/667 nm (AID 1149); settings: COS7 hTOR1A-WT lysate, 635 nm fluorescence, higher = more signal
Chain of Torsin-1A (Homo sapiens) (O14656 whole entry, looked up): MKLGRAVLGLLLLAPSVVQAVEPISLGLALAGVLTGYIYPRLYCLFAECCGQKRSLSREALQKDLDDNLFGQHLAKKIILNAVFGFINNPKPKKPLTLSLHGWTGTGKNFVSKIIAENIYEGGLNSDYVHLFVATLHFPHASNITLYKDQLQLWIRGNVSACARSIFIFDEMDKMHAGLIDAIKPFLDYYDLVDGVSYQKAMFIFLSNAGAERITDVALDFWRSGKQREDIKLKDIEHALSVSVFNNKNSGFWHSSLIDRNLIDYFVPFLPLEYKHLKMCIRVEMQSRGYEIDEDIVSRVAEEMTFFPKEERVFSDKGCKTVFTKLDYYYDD

[19] = biological target: Torsin-1A (Homo sapiens) (UniProt O14656); experiment: small-molecule binders of mutant TOR1A in lysate, primary screen, cell lysate, small-molecule microarray, COS7 lysate, 635/667 nm fluorescence (AID 1150); settings: COS7 hTOR1A mutant lysate, 635 nm fluorescence, higher = more signal;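 further: score pools 667 nm emission and signal to noise measuring lysate protein binding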
[20] = system: Sonic hedgehog protein (Shh); experiment: small-molecule binders of Shh protein, primary screen, biochemical, small-molecule microarray, 635/667 nm fluorescence (AID 1151); settings: small-molecule microarray binding, 635 nm fluorescence; higher = more signal;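 further: Shh protein binding to compounds spotted on small-molecule microarray slides; score combines spot fluorescence intensity with signal-to-noise across triplicate slides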

Compound | composite z-score [1] | composite z-score [2] | composite z-score [3] | composite z-score [4] | composite z-score [5] | composite z-score [6] | z-score [7] | composite z-score [8] | composite z-score [9] | z-score [10] | composite z-score [11] | z-score [12] | z-score [13] | z-score [14] | z-score [15] | composite z-score [16] | composite z-score [17] | composite z-score [18] | composite z-score [19] | composite z-score [20]
CC(C)CNC(=O)[C@@]1(C)c2ccccc2C(=O)N(Cc2cc(C(F)(F)F)cc(C(F)(F)F)c2)[C@H]1c1ccc(CO)cc1 | -0.738 | -0.391 | -0.342 | -1.03 | -0.117 | 0.0193 | 0.843 | 0.0325 | -0.356 | -0.0582 (inactive) | -0.445 | -3.12 (inactive) | 0.92 (inactive) | 0.414 (inactive) | -0.578 (inactive) | -0.366 | -0.0987 | -0.918 | -0.267 | -0.117
O=C1C[C@@](C(=O)NCc2ccccc2)(c2ccc([N+](=O)[O-])cc2)[C@@H](c2ccc(CO)cc2I)N1CC12CC3CC(CC(C3)C1)C2 | 0.579 | 0.976 | 0.121 | 0.846 | 1.41 | 1.54 | -1.36 | 1.52 | 1.07 | 1.34 (inactive) | 0.77 | -5.74 (inactive) | -1.67 (inactive) | -0.709 (inactive) | -0.038 (inactive) | 0.0117 | -0.246 | 0.585 | 0.825 | 2.06
COCCOC(=O)N1C(=O)[C@@]2(c3cc(C#Cc4ccc(OC)cc4)ccc31)[C@H](c1ccc(OCCO)cc1)N1[C@H](c3ccccc3)[C@H](c3ccccc3)OC(=O)[C@H]1[C@@H]2C(=O)Nc1nc2ccccc2s1 | 0.52 | 1.16 | 0.415 | 0.707 | 1.05 | 0.464 | -2.05 | 0.676 | 0.609 | -1.27 (inactive) | 0.144 | -1.1 (inactive) | 0.408 (inactive) | 0.272 (inactive) | -0.175 (inactive) | 1.19 | 0.164 | 0.29 | 0.461 | 0.691
CC1CC/C=C\[C@H]2OC34C=CCN(C(C)(C)C)C(=O)[C@H]3N(C(CO)C(C)C)C(=O)[C@@H]4C2C(=O)O1 (stereo not given in full) | -0.0256 | -0.181 | 0.102 | -1.26 | 0.276 | 0.365 | -0.428 | 0.659 | -0.324 | -0.0671 (inactive) | 0.0295 | 0.0336 (inactive) | 1.4 (inactive) | -0.354 (inactive) | 0.46 (inactive) | -0.324 | -0.128 | 0.0733 | 0.931 | 0.774
CC(C)C[C@@H]1NC(=O)[C@@H]2C[C@H](C(=O)NCCCCCC[N+](C)(C)C)[C@H](c3cccc(OCCO)c3)N2C1=O | -0.759 | -0.0265 | -0.219 | 0.0163 | 0.349 | 1.17 | -0.547 | 0.34 | -0.285 | 0.184 (inactive) | -0.391 | -0.351 (inactive) | -0.226 (inactive) | -0.943 (inactive) | -0.153 (inactive) | -0.665 | -0.128 | -0.153 | 0.393 | 1.46
[N-]=[N+]=Nc1ccccc1[C@@H]1OC(c2ccc(OCCCO)cc2)=N[C@]1(Cc1ccccc1)C(=O)NCc1ccccc1 | 1.27 | 1.17 | 0.763 | 0.798 | 0.852 | 0.409 | -1.63 | 0.491 | 1.36 | -5.74 (inactive) | 0.792 | -3.97 (inactive) | -0.065 (inactive) | 0.143 (inactive) | -0.757 (inactive) | 1.45 | 0.38 | 0.662 | 1.09 | 0.263
Cc1ccc(S[C@]2(C(=O)NC(C)C)CC(=O)N(C(C)C)[C@@H]2c2ccc(CO)cc2I)cc1 | -0.893 | -0.0049 | 1.58 | 0.351 | -0.077 | -0.471 | 1.28 | -0.18 | 0.169 | 1.11 (inactive) | -0.0983 | -2.59 (inactive) | -0.468 (inactive) | 0.324 (inactive) | -0.3 (inactive) | -0.368 | -0.15 | -1.07 | 0.885 | -0.244
NC(=O)[C@H]1[C@@H]2C(=O)O[C@@H](c3ccccc3)[C@@H](c3ccccc3)N2[C@@H](c2ccc(O)cc2)[C@]12C(=O)Nc1ccc(C#CC3=CCCCC3)cc12 | 2.5 | 1.2 | 0.985 | 0.587 | 0.959 | -0.004 | -1.96 | 0.542 | 0.548 | -0.784 (inactive) | -0.0856 | -3.73 (inactive) | 0.363 (inactive) | 0.478 (inactive) | 0.731 (inactive) | 0.185 | -0.128 | 0.509 | 0.721 | 1.19
O=C1C2C=CC(C(O)C=Cc3ccc([N+](=O)[O-])cc3)N(Nc3ccccc3)C2C(=O)N1c1ccccc1 (stereo not given) | 0.185 | 1.2 | 0.0142 | 1.02 | 1.24 | 0.0395 | -0.0492 | 0.416 | 0.932 | -1.65 (inactive) | 0.264 | -0.132 (inactive) | -0.633 (inactive) | -0.143 (inactive) | -0.148 (inactive) | 1.53 | 0.117 | -0.283 | 0.0565 | 0.0063
C=CCC(OC(C)=O)[C@@H]1[C@@H](N(Cc2ccc(-c3cccc(C(F)(F)F)c3)o2)C(=O)c2cccc3ccccc23)c2cc(OCCCO)ccc2N1C(=O)Cc1ccc(OC)cc1 (stereo not given in full) | -0.0466 | -1.02 | -0.104 | -0.765 | 0.998 | -0.0117 | -0.465 | 0.229 | 0.0854 | 0.638 (inactive) | -0.307 | -2.29 (inactive) | 0.302 (inactive) | -0.593 (inactive) | 0.0843 (inactive) | -0.551 | -0.102 | -0.577 | 0.264 | 0.439
